# Measurements from the supplement of paper PMC6555819.
# Columns and labels:
# Experiment in all cases: PBM binding z-score (relative to random genomic background probes); higher = stronger binding; sequences stand for … in GC…GCGATTGACAGCGTAGAATGAAGG
# [1] = system: RARb homodimer (NR concentration 270 nM)
# Method in brief: (§1)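 Regression normalization was applied to scanned fluorescence from custom Agilent 4×180K protein-binding microarrays. Before scanning, arrays were incubated 1 h with ligand-free nuclear receptor dimers, and binding was detected with antibodies against each partner (one per run). Binding z-scores use the random background probes as reference.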
# [2] = system: RARg:RXRa (NR concentration 270 nM, RXRa partner concentration 90 nM)
# Method in brief: as §1
# [3] = system: RARg homodimer (NR concentration 270 nM)
# Method in brief: as §1
# [4] = system: RXRa DBDmut IVT, anti-RXR (DBD mutation: RXRa K156A/R161A, NR concentration 90 nM)
# Method in brief: as §1
# [5] = system: RXRa homodimer (NR concentration 180 nM)
# Method in brief: as §1
# [6] = system: THRa:RXRa (NR concentration 90 nM, RXRa partner concentration 90 nM)
# Method in brief: as §1
# [7] = system: THRa homodimer (NR concentration 90 nM)
# Method in brief: as §1
# [8] = system: VDR homodimer (NR concentration 270 nM)
# Method in brief: as §1
Sequence,PBM binding z-score [1],PBM binding z-score [2],PBM binding z-score [3],PBM binding z-score [4],PBM binding z-score [5],PBM binding z-score [6],PBM binding z-score [7],PBM binding z-score [8]
TCATATAGGTAAACCGGTGAAAGTCCGTAAGTTA,0.357,0.195,0.0982,1.45,0.746,0.262,0.203,0.541
CCTCGGGGGACAACAGGAGGTCAGAGCTGCCAGA,3.75,4.66,4.32,0.347,2.89,3.22,1.07,1.19
ATATGTCGGTTAAGGGTCATTCAGGTTGGTTCGC,3.68,4.69,3.43,2.21,4.55,3.42,1.7,4.47
CCTACTGGGCCAAGGTCGTTGATCAGTCAAAGCA,0.763,0.488,0.541,-0.262,0.465,1.31,0.184,1.19
TAGCCTAGGTCATTCTGGGGCCAGTATAGAAAGC,2.94,4.85,3.81,1.87,2.52,3.62,0.956,1.11
CCTATTAGTTGACCATAAGGGCAAACGAAGCTCG,1.93,1.48,1.31,0.782,0.751,1.72,1.08,1.01
CACACTAGGTCACGAAAGGTCAAAGTCGAATGAC,5.91,7.95,8.87,2.87,8.16,5.26,3.18,3.49
TCTGCTAGGTCAACGATGGTCAGCTAATCTGCTA,3.36,4.01,4.95,1.24,2.42,3.15,0.461,-0.403
TCATATAGGTAAACAGGTGAAAGCCCGTAAGTTA,0.749,0.546,0.364,1.2,1.64,0.571,0.487,-0.138
GCTGCTAGGTCAGGTAGGTCAGCTAACGGGTACG,4.09,4.09,4.85,0.899,2.38,2.78,0.866,0.966
CCGACTGGGGCAAGTTTACCATAACGCACAGCCA,0.697,0.446,0.667,0.533,0.261,-0.0579,-0.484,0.132
AATACAGGTTCACTAGGCCAGAGTAGGTACGAAT,1.25,1.84,1.4,4.16,2.15,1.12,0.232,4.64
TCATATAGGTAAATGCTATGTGAAAGTCCGATCT,-0.22,0.473,0.452,1.17,0.894,0.0535,0.0976,0.435
CCAGACAGCTGAGAAGGTAACTCAGCCTCGATTA,-0.378,-0.436,-0.0751,-0.0865,-0.206,-0.157,-0.306,-0.494
CTCGAAAGGTCGGTTGAGGTGAGTATTCGGATAA,2.52,2.59,2.91,1.01,2.25,4.98,1.25,0.522
CCTTACGGGTGACTCCAGGTTATAGCATCGGAGT,0.532,0.648,0.639,-0.594,0.973,3.65,0.215,0.0105
CCTACTGGGCCACGAAAGGTCAATGATTCAGTGA,4.81,4.94,4.64,0.165,4.81,3.66,0.66,0.883
TAGCCTAGGTCATGCAGGGGCCAGTATAGAAAGC,3.35,6.15,4.48,0.31,3.12,3.29,0.474,0.435
CAAACTAGGTCAAAGGTCAAAGTGGAGCCAACCA,4.96,8.91,7.43,3.12,10.1,4.71,1.88,3.27

Sequence,PBM binding z-score [1],PBM binding z-score [2],PBM binding z-score [3],PBM binding z-score [4],PBM binding z-score [5],PBM binding z-score [6],PBM binding z-score [7],PBM binding z-score [8]
CCTAGCAGGCCACTCTGGGTCACTCAAGGCTTGA,2.05,1.36,1.45,0.0538,0.851,3.4,0.412,0.081
ATCTCGAGGTAACAAGTTCAGTGAAAGAGAGGAC,1.83,2.13,1.42,0.518,1.15,2.31,0.969,2.28
GCTAGCAGGCCACTTGGGTCACTCAATGACGGGC,2.08,1.11,1.41,-0.454,0.892,1.67,0.36,0.24
TCTTGTAGATCACGCAGGTTAAGAAAGCCTGAGT,0.254,0.174,0.0532,0.693,0.723,0.601,-0.33,-0.258
CCAGACAGGTGAAAGGTGACTCAGTCTGGTACGC,1.63,2.35,1.15,-0.229,3.18,1.44,0.239,0.14
ATCTCTAGGTAAACATAGTTCAGTGAATGCAAAT,1.42,0.884,0.928,-0.105,0.495,1.07,0.425,0.447
TCTTATAGATCAGCAGGTTAAGAAAGCTGGCCAA,-0.092,0.0544,-0.0955,0.704,0.376,0.0186,-0.656,-0.144
CTCGAAAGGTCGTGCTCAGGTGAGTCTACCAAAC,2.6,5.27,3.98,2.42,4.89,4.01,0.948,1.03
TCTCGGAGGACACGAAAGGTAAGAGCTCGACATC,0.782,0.65,1.6,0.729,0.0654,2,0.0945,-0.863
TCTGCTAGGTCAACGATGGTCAGCCAATCTGCTA,3.23,4.3,5.2,1.06,2.55,3.16,0.561,-0.316
AGAATGAGGTTACCAAAGATCGGGGAAACGCTTG,0.666,1.91,1.43,1.5,2.5,2.71,0.699,-0.00618
TCCTGTAGATCAGCAGGTTAAGAAAGCTGGCCAA,-0.00726,-0.0905,-0.286,0.636,0.412,0.129,-0.526,-0.526
AATAGAGGGTCATCGTAGGCCAGAGTACGCACAG,3.48,5.35,5.12,2.46,5.77,4.26,0.0486,2.55
ACTAGCAAGCCAAGTTTGGGTCACTCAAACAAAG,1.51,0.717,0.562,-0.45,0.557,2.09,0.807,-0.115
ATCGAAAGGTCGACGAGGTGAGTCTACACCGTTT,3.08,4.01,3.95,1.04,4.04,3.99,1.04,0.956
CCTACTGGGCCAAAAAGGTGATTGATGCCGATAA,0.483,0.0442,0.047,-0.635,-0.0112,0.0456,-0.353,-0.114
TGTCAAAGTACAAAGGTAACGTAAGTATCCACAC,1.01,1.41,1.32,0.417,0.984,1.33,-0.416,0.229
AATACAGGGTCATCGTAGGCCAGAGTACGCACAG,3.55,5.49,5.05,3.55,6.83,4.6,1.54,3.35
TAGCCTAGGCCAGATCGGGCCAGTATACGCTATA,-0.577,-0.451,-0.0912,-1.32,-0.625,0.522,-0.893,-0.924

Sequence,PBM binding z-score [1],PBM binding z-score [2],PBM binding z-score [3],PBM binding z-score [4],PBM binding z-score [5],PBM binding z-score [6],PBM binding z-score [7],PBM binding z-score [8]
GCTCGGAAGACAAGGTCAGAGCTTTGTCCGTAGA,2.34,2.28,1.86,0.349,2.11,2.52,0.95,0.19
CCGACTGGGGCAAGATTACCATAACGCACAGCCA,0.349,0.185,0.477,-0.0134,0.0853,-0.474,-0.565,-0.566
ATATGTAGGTTAAGGGTCGTTCAGGTTGGTTCGC,2.6,2.82,1.63,1.64,3.9,2.48,1.75,2.58
CCTAGCAGGCCAATCTGCGTCACTCAAGGCTTGA,-0.405,-0.524,-0.155,0.164,-0.602,-0.51,-0.515,-0.294
TCGAGTAGGTTACCAATGGGGCGTTCAGCTTTCT,0.227,0.184,0.225,0.454,0.239,-0.0946,-0.39,-0.531
CCTACTCGGCCATTCAGAGGTCATTGATCATATG,4.19,4.17,3.64,2,3.59,3.32,1.99,4.02
TAGCCTAGGTCAGATCGGGCCAGTATCCGCTATA,2.26,2.39,3.37,-0.366,1.35,4,0.15,-0.329
CGAACTAGGTCATTGACAGGCCAGTGAATAGTAA,2.44,4.45,4.53,1.99,3.06,2.53,0.248,0.674
CCTTACGGGTCAAGGTTATAACACGGGTGGTACG,3.35,5.02,4.89,1.1,5.42,3.06,0.539,1.41
CTGACTGGGGCAAGGTTACCATAACGCACAGCCA,1.54,1.43,1.43,0.0299,1.28,1.52,0.417,0.129
ATATGTGGGTTAAGGGTCATTCAGGTTGGTTCGC,3.84,4.83,3.59,2.43,6.27,3.62,2.41,4.82
ATATGTAGGTTAGGTGGGGTCATTCAGACTAGGC,3.74,4.1,3.02,2.19,5.54,5.05,3.72,6.4
ATCTCTAGGTAAAGTTCAGGGAAAGATCGATAGA,2.7,2.5,2.77,1.38,1.98,1.61,0.441,2.18
TGTCAAAGTTCAAAGGTAACGTAGGTATCCACAC,4.01,6.19,6.01,4.14,7.19,3.05,-0.392,3.97
CCTATTAGTTGACCATAAGGGCTACCGAAGCTCG,1.04,0.591,0.633,0.659,0.214,0.318,0.305,0.787
TCTTGTAGATCAATAGAGTTTAAGAAAGTGCGCT,0.231,0.0376,0.187,0.774,0.274,0.289,-0.976,0.914
GGGACTGGGGCATCAGCAGGTTACCATAACTTAA,1.91,1.51,1.03,-0.52,0.556,1.66,1.46,0.605
TAGCCTGGGTCATGCGGGCCAGTATAGTGTCGGC,2.5,3.64,3.37,-0.265,3.11,2.46,-0.102,0.606
